# From PubChem BioAssay
# Activity calls are given as the source filed them.
# Columns and labels:
# [1] = system: Plasmodium falciparum Sir2 (PF13_0152, Sir2A); test: Plasmodium falciparum Sir2A binding compounds – biochemical, small-molecule microarray, 635 nm fluorescence, primary screen (AID 1098); conditions: fluorescence 635 nm, higher = more signal;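 further: score merges spot fluorescence intensity with its signal-to-noise ratio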
# [2] = probe aDKK1 binding to arrayed compounds – biochemical, biotinylated probe, 635/667 nm fluorescence, primary screen (AID 1099); conditions: small-molecule microarray, higher = more signal;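 further: score merges 667nm spot fluorescence with signal to noise across triplicate slides; reference of the scale not given here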
# [3] = probe aCHRDL2 binding to arrayed compounds – biochemical, biotinylated probe, 635/667 nm fluorescence, primary screen (AID 1100); conditions: small-molecule microarray, higher = more signal
# [4] = change in splice reporter luminescence, either direction, cell-based, HEK293, spliceosome inhibition project, primary screen (AID 1101); conditions: HEK293 splicing luciferase reporter, 24 h, higher = more signal, called active from +8 up or from −8 down;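 further: HEK293 cells carrying a splicing-competent luciferase reporter gene; test concentration not given here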
# [5] = target: Fibroblast growth factor 10 (Homo sapiens) (UniProt O15520); test: compounds binding fibroblast growth factor 10 – biochemical, small-molecule microarray, 635 nm fluorescence, primary screen (AID 1102); conditions: FGF10 binding, fluorescence 635 nm, higher = more signal
# [6] = system: glycogen synthase kinase-3 (GSK3A per assay name; protocol says GSK3B); test: compounds binding glycogen synthase kinase-3 – biochemical, small-molecule microarray, 635 nm fluorescence, GSK3A, primary screen (AID 1103); conditions: fluorescence 635 nm, higher = more signal; further: the record names both GSK3A and GSK3B
# [7] = target: Epidermal growth factor receptor (Homo sapiens) (UniProt P00533); test: compounds binding epidermal growth factor receptor – biochemical, small-molecule microarray, 635 nm fluorescence, primary screen (AID 1104); conditions: EGFR binding, higher = more signal;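 further: score merges 667 nm emission intensity with spot signal to noise over triplicate slides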
# [8] = target: Follistatin-related protein 3 (Homo sapiens) (UniProt O95633); test: compounds binding follistatin-related protein 3 – biochemical, small-molecule microarray, 635 nm fluorescence, primary screen (AID 1105); conditions: FSTL3 binding, higher = more signal;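 further: score merges emission near 667 nm and signal to noise per printed spot across three slides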
# [9] = target: Dickkopf-related protein 1 (Homo sapiens) (UniProt O94907); test: small molecules binding DKK1 protein – biochemical, small-molecule microarray, 635 nm fluorescence scan, primary screen (AID 1106); conditions: higher = more signal;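 further: score merges emission near 667 nm with signal to noise over three replicate slides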
# [10] = system: Inhibin beta A chain (activin A); test: small molecules binding activin A – biochemical, small-molecule microarray, 635 nm fluorescence scan, primary screen (AID 1107); conditions: INHBA, higher = more signal;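 further: mouse activin A protein probed at 4.33 µg/mL on printed slides; score merges bound-protein fluorescence near 667 nm with spot signal-to-noise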
# Sequence of Dickkopf-related protein 1 (Homo sapiens) (O94907 whole entry, looked up): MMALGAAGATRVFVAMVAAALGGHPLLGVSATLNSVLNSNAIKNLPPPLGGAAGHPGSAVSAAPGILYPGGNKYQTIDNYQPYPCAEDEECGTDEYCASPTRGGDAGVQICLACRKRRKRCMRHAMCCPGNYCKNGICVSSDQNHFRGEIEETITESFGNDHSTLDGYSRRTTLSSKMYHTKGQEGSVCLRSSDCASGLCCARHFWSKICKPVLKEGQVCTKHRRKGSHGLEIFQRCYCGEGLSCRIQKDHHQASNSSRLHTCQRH
# Sequence of Fibroblast growth factor 10 (Homo sapiens) (O15520 whole entry, looked up): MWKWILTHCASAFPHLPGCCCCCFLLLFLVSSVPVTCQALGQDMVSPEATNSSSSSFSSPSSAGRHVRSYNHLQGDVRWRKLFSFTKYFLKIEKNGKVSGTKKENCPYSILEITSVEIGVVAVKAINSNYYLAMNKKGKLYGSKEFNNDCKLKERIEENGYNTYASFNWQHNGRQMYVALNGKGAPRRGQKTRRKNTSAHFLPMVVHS
# Sequence of Epidermal growth factor receptor (Homo sapiens) (P00533 whole entry, looked up): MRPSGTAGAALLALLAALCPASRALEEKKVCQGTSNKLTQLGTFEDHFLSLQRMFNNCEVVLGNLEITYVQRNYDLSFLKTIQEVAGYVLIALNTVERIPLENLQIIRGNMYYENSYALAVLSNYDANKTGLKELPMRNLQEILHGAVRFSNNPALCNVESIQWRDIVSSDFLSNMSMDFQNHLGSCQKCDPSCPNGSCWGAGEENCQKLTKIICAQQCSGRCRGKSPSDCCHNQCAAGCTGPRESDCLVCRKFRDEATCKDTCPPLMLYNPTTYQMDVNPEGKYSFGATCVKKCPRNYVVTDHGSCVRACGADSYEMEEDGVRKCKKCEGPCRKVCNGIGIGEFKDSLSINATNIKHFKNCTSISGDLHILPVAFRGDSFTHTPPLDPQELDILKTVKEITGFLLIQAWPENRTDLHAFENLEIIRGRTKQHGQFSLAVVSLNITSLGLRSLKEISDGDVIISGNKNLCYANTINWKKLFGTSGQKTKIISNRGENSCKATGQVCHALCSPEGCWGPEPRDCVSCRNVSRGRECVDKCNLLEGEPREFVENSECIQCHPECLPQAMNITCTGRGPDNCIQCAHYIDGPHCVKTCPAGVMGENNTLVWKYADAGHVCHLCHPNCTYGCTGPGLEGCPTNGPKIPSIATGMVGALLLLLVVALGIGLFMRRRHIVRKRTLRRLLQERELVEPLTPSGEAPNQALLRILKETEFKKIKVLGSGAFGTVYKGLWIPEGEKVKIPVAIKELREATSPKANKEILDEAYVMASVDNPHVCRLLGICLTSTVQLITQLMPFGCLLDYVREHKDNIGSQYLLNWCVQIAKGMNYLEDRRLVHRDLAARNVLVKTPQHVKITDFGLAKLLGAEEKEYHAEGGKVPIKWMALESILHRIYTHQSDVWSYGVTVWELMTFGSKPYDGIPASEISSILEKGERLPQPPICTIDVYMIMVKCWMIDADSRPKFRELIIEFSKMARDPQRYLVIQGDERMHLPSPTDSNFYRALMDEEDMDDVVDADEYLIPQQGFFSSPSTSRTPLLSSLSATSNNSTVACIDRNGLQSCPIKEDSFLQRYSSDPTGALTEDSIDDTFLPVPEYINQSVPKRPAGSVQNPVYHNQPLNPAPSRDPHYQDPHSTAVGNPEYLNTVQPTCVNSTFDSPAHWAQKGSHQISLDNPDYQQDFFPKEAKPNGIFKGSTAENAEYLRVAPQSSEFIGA
# Sequence of Follistatin-related protein 3 (Homo sapiens) (O95633 whole entry, looked up): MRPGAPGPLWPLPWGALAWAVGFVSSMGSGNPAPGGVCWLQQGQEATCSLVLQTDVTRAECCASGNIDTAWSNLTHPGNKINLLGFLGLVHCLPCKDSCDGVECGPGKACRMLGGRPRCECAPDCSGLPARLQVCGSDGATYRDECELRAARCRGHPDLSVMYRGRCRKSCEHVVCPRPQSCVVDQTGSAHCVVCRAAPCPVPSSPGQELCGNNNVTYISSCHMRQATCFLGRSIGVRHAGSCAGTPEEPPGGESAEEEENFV
Structure (SMILES),composite z-score [1],composite z-score [2],composite z-score [3],z-score [4],composite z-score [5],composite z-score [6],composite z-score [7],composite z-score [8],composite z-score [9],composite z-score [10]
C[C@H]1Cc2c(-c3ccccc3)nc3c(c2CO1)CN(CCOc1ccccc1)CC3,1.21,-0.357,-0.815,-0.512 (inactive),1.19,1.28,0.65,1.29,0.94,0.127
CC1CC/C=C\[C@H]2OC34C=CCN(C(C)C)C(=O)[C@H]3N(CCCO)C(=O)[C@@H]4C2C(=O)O1 (stereo not given in full),1.29,-0.268,0.0886,-0.037 (inactive),-0.79,-0.785,-1.74,-1.21,-1.23,-0.476
Cc1cc2c(nc1C)CCCN2CC(O)CN1CCN(C)CC1 (stereo not given),0.478,0.859,0.337,0.154 (inactive),0.721,0.132,0.752,0.79,1.02,-1.07
CCCNC(=O)OC[C@H]1O[C@H](CCON=C2[C@H]3CCn4c(=O)n(-c5ccccc5)c(=O)n4[C@H]3[C@H](O)[C@@H]3O[C@H]23)C=C[C@@H]1Oc1ccc(OC)cc1,0.357,-0.139,-0.182,-0.374 (inactive),0.2,0.343,-0.0629,0.493,0.378,0.103
CCCCc1nc2c(c3c1C[C@H](C)OC3)CN(CCC(C)C)CC2,0.956,-0.0466,-0.47,-0.0873 (inactive),0.627,1.25,0.488,1.26,0.562,0.0968
CCc1cccc(NC(=O)O[C@H]2[C@H](OC(=O)Nc3ccc4c(c3)OCO4)[C@@H](OC(=O)Nc3ccc4c(c3)OCO4)[C@@H](OC)O[C@@H]2CO)c1,0.402,-0.144,-0.0627,-0.637 (inactive),1.38,1.35,0.446,1.32,0.583,0.863
O=C1[C@H]2[C@H]3[C@H](O)[C@H](O)CC(=NO[C@@H]4O[C@H](CO)[C@@H](O)[C@H](O)[C@H]4O)[C@H]3CC[C@H]2C(=O)N1C1CCCCC1,0.643,0.0533,-0.0589,-0.381 (inactive),0.0041,0.266,-0.0158,-0.182,-0.191,-1.65
O=C1C[C@]2(c3ccc([N+](=O)[O-])cc3)C(=O)N(CCN3CCOCC3)c3cc(CO)ccc3[C@H]2N1CC12CC3CC(CC(C3)C1)C2,0.39,0.398,0.793,0.14 (inactive),-0.629,0.163,-1,-0.258,-1.22,0.6
COc1ccc(O[C@@H]2[C@H](O)CO[C@H]2C=CC#Cc2ccccc2)cc1,1.32,-0.477,-0.716,0.167 (inactive),0.199,-0.207,-0.352,0.103,0.438,0.539
CC(C)=NOCc1ccc(-c2cc(-c3ccccc3)no2)cc1,0.0628,-0.285,-0.515,0.468 (inactive),0.356,0.283,0.279,-0.026,0.32,0.216
CS(=O)(=O)CCOC(=O)C1=CC(CCCO)=CC(c2cccs2)N(Cc2cccc(OC(F)(F)F)c2)C=C1C(=O)OCCS(C)(=O)=O (stereo not given),0.811,0.674,0.742,0.538 (inactive),0.739,0.873,-0.37,0.14,-0.06,0.915
O=C1[C@H]2[C@H]3[C@H](O)[C@H](O)CC(=NO[C@@H]4O[C@H](CO)[C@@H](O)[C@H](O)[C@H]4O)[C@H]3CC[C@H]2C(=O)N1Cc1ccccc1,0.366,-0.223,-0.752,-0.741 (inactive),0.437,0.656,0.426,0.0042,-0.566,-1.42
CCOC(=O)C1=CCC(c2cc3ccccc3[nH]2)NC1 (stereo not given),1.47,1.1,1.31,-1.02 (inactive),0.0855,0.233,0.242,0.0799,-0.494,1.65
C=C(/C(=C/C[C@H](OC(C)=O)c1ccc(OCCO)cc1)c1cnc2ccccc2c1)C(C)C,0.659,-0.523,-0.611,-0.494 (inactive),1.49,0.939,0.333,1.48,0.658,1.64
COc1ccc(O[C@H]2C=C[C@@H](c3ccccc3)O[C@@H]2COC(=O)CCC(C)=NOC(C)CN2CCCCc3nc(C)c(C)cc32)cc1 (stereo not given in full),1.42,-0.0789,0.208,-0.665 (inactive),-0.154,-0.86,-0.457,-0.106,-0.0649,1.36
CCOC(=O)[C@H](CC(C)C)NC(=O)CCC1CC(OC(=O)NCc2cccc3ccccc23)CC2(CCCC(COC(=O)NCCN3CCOCC3)O2)O1 (stereo not given in full),0.608,-0.265,-0.668,-0.746 (inactive),0.763,1.28,0.416,0.707,0.652,0.209
COC(=O)[C@@H]1CC[C@H](C)[C@@H](c2ccc(C)cc2)N1C(=O)c1ccc(C=NOC[C@@H](O)COCc2ccco2)cc1,-0.525,-0.456,0.675,-0.0402 (inactive),-1.43,-1.79,-1.3,-2.16,-0.5,1.87

Structure (SMILES),composite z-score [1],composite z-score [2],composite z-score [3],z-score [4],composite z-score [5],composite z-score [6],composite z-score [7],composite z-score [8],composite z-score [9],composite z-score [10]
CC(C)[Si]1(C(C)C)O[C@@H](c2ccccc2)c2cc(C3CC3)nc(-c3ccccc3)c21,-0.792,-0.276,-0.0652,-0.613 (inactive),-0.0733,-0.248,-0.337,-0.349,-0.568,-1.07
CN1C(=O)C2C=CC(C(O)c3ccc(Br)cc3)N(N(c3ccccc3)c3ccccc3)C2C1=O (stereo not given),0.259,0.359,1.04,0.605 (inactive),-0.14,-0.0403,-0.211,0.0397,-0.626,1.26
CCCNC(=O)OC[C@H]1O[C@H](CCON=C[C@@H](OC)[C@H](C)C=CCC(=O)OC)C=C[C@@H]1Oc1ccc(OC)cc1,0.638,-0.305,-0.528,-0.213 (inactive),0.463,-0.0589,0.15,0.109,0.482,0.717
COc1cccc([C@H]2Oc3ccc(OC)cc3C(=NOC(C)CN3CCCc4nc(C)c(C)cc43)[C@@H]2O)c1 (stereo not given in full),-0.403,-0.207,-0.335,-0.467 (inactive),0.474,0.827,0.746,0.0288,0.492,-0.109
Cc1ccc(F)cc1S(=O)(=O)N[C@@H]1CCN(Cc2ccc(CC(C)C)cc2)C1,-0.242,-0.389,-0.24,1.1 (inactive),-0.253,-1.12,-0.397,-0.301,-0.0911,0.346
O=C1c2ccccc2[C@@]2(Cc3ccccc3N(C3CC3)C2=O)[C@H](c2ccc(CO)cc2)N1Cc1ccccc1C(F)(F)F,-0.0922,0.261,0.281,-0.628 (inactive),-0.837,-0.433,-0.942,-0.672,-1.2,0.394
CCOC(=O)[C@H](CC(C)C)NC(=O)CCC1CC(OC(=O)NCCc2ccc(F)cc2)CC2(CCCC(COC(=O)NCc3ccccc3)O2)O1 (stereo not given in full),0.859,-0.273,-0.29,-1.19 (inactive),1.39,0.808,0.907,1.01,0.89,-0.198
[N-]=[N+]=NCc1ccccc1C[C@]1(C(=O)NCc2ccccc2)N=C(c2ccc(OCCCO)cc2)O[C@H]1c1ccccc1N=[N+]=[N-],1.3,0.658,1.09,0.00592 (inactive),0.856,1.12,-0.463,0.188,-0.678,-0.222
COCCOC(=O)N1C(=O)[C@@]2(c3cc(C#Cc4ccc(OC)cc4)ccc31)[C@H](C(=O)N1CCN(c3ncccn3)CC1)[C@H]1C(=O)O[C@H](c3ccccc3)[C@H](c3ccccc3)N1[C@@H]2c1ccc(OCCO)cc1,0.593,0.61,0.628,0.688 (inactive),0.968,0.043,0.624,1.11,1.19,1.03
COC(=O)CC1OC1[C@H](C)[C@@H](OC)C(C)C (stereo not given in full),0.505,-0.0977,-0.111,0.743 (inactive),0.142,-0.792,0.335,0.0479,0.82,1.32
CCCNC(=O)OC[C@H]1O[C@H](CCON=CC[C@@H]2C=C[C@H](OC(C)=O)[C@@H](COC(C)=O)O2)C=C[C@@H]1Oc1ccc(OC)cc1,0.46,-0.0927,-0.412,0.599 (inactive),0.817,0.524,0.492,0.759,0.537,0.434
CC1(C)OCC(C(O)C2=CCCCC2=O)CO1 (stereo not given),1.04,-0.137,-0.704,0.733 (inactive),0.694,0.999,0.625,0.859,0.717,1.6
C[C@@H](c1ccccc1)N1C(=O)[C@H]2[C@H]3[C@H](O)[C@H](O)CC(=NNC(=O)OCc4ccccc4)[C@H]3CC[C@H]2C1=O,-0.0979,0.24,0.794,0.373 (inactive),0.0359,-0.354,0.191,-0.461,-0.415,0.0683
COC(=O)[C@H](C)NC(=O)CCC1CC(OC(=O)NCCc2ccc(F)cc2)CC2(CCCC(COC(=O)NCC(c3ccccc3)c3ccccc3)O2)O1 (stereo not given in full),0.713,-0.389,-0.498,-0.527 (inactive),0.377,0.756,0.384,0.691,0.457,-0.0097
COC(=O)CC=C[C@H](C)[C@@H](OCc1ccccc1Br)C(C)C,-0.0201,-0.371,-0.397,-0.76 (inactive),0.321,-0.243,0.195,0.285,0.292,0.0114
COC(=O)C1=C(C)[C@@H](O)[C@@H](C)[C@H](c2c(OC)c(OC)c(C)c(OC)c2OC)O1,0.191,-0.27,-0.595,-0.361 (inactive),0.256,-0.419,0.269,0.398,0.56,0.394
